Assay results from the supplement of paper PMC7380943.

Columns and labels:
[1] = tested on: CLZ3 (HCA2 human fibroblast dual HR-NHEJ reporter); assay: NHEJ repair efficiency (GFP+ cells) relative to control (log10 fold); higher = more non-homologous end joining; conditions: 5 µM; doxycycline 0.5 ug/mL
[2] = tested on: CLZ3 (HCA2 human fibroblast dual HR-NHEJ reporter); assay: HR repair efficiency (tdTomato+ cells) relative to control (log10 fold); higher = more homologous recombination; conditions: 5 µM; doxycycline 0.5 ug/mL
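Throughout, for HR repair efficiency (tdTomato+ cells) relative to control: compound given one day before doxycycline, which switches on I-SceI endonuclease expression to create double-strand breaks within the integrated reporter.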
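Throughout, for NHEJ repair efficiency (GFP+ cells) relative to control: compound given one day ahead of doxycycline, which switches on I-SceI endonuclease to cut the chromosomally integrated reporter and create DSBs.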

SMILES	NHEJ repair efficiency (log10) [1]	HR repair efficiency (log10) [2]
CC[C@H]1CN2CC[C@@]3(C(=O)Nc4ccccc43)[C@@H]2C[C@@H]1/C(=C\OC)C(=O)OC [Isorhynchophylline]	-0.108	-0.0739
COc1cc(C2OCC3C(c4cc(OC)c(O[C@@H]5O[C@H](CO)[C@@H](O)[C@H](O)[C@H]5O)c(OC)c4)OCC23)cc(OC)c1O[C@H]1O[C@@H](CO)[C@H](O)[C@@H](O)[C@@H]1O (stereo not given in full) [Eleutheroside E]	0.119	-0.0597
CC(C)=CCCC(C)(O)C1CCC2(C)C1C(O)CC1C3(C)CCC(O)C(C)(C)C3C(OC3OC(CO)C(O)C(O)C3O)CC12C (stereo not given) [R-Ginsenoside Rh1]	-0.0562	0.0565
COc1cc2c(cc1O)C[C@@H]1NCCc3cc(OC)c(O)c-2c31 [Norisoboldine]	-0.132	-0.0981
CCN1CC2(COC)CCC(O)C34C5CC6C(OC)CC(O)(C5C6O)C(C(OC)C23)C14 (stereo not given) [Bullatine B]	-0.0469	0.0659
N#C/C=C1/C=C[C@@H](O)[C@H](O)[C@H]1O[C@@H]1O[C@H](CO)[C@@H](O)[C@H](O)[C@H]1O [Lithospermoside]	0.0837	0.0424
N#CCc1ccc2c(c1)OCO2 [Homopiperonylonitrile]	0.103	0.127
COC(=O)C1=CCCN(C)C1 [Arecoline]	0.0763	0.183
O=C1C[C@@H]2OCC=C3CN4CC[C@]56c7ccccc7N1[C@H]5[C@H]2[C@H]3C[C@H]46 [Strychnine]	0.104	-0.0183
C=C(C)C1CC=C(C=O)CC1 (stereo not given) [Perillaldehyde]	0.0128	-0.104
